Records with an inconclusive call do not appear. Where a structure was tested more than once in an assay, its records may differ in their call. Activity calls are given as the source filed them. The calls were made as follows, unless noted: active = hit-call score of the fitted dose curve at least 0.9, where 1 is the maximum; inconclusive = response in the unintended direction; inactive = score below 0.9.
Key:
[1] = target: human RAR-related Orphan Receptor gamma (RORg), RORC (gene 6097) (UniProt P51449); assay: ATG_RORg_TRANS: Attagene TRANS-FACTORIAL HepG2 Assay for human RAR-related Orphan Receptor gamma (RORg) (AID 2283011)
Procedure, shortened: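 First, HepG2 liver cells were transfected with GAL4-UAS-driven reporter constructs and the RORg-Gal4 fusion. Next, they were treated with chemical for 24 h. Finally, reporter mRNA was quantified by RT-PCR and capillary electrophoresis, with upward activity fitted against DMSO.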

[2] = target: Retinoic acid receptor RXR-alpha (Homo sapiens) (UniProt P19793); assay: ATG_RXRa_TRANS: Attagene TRANS-FACTORIAL HepG2 Assay for human Retinoid X Receptor alpha (RXRa) (AID 2283012)
Procedure, shortened: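 TRANS format reporting activity of exogenous RXRa-Gal4 chimera in transiently transfected HepG2, 24 h exposure. Reporter transcripts quantified by RT-PCR with capillary electrophoresis, with gain of signal scored relative to DMSO.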

[3] = read-out: E-selectin (Homo sapiens) (UniProt P16581); assay: BSK_3C_Eselectin: BioMAP Diversity Plus: 3C Assay for Eselectin Biomarker Activity (AID 2283015; active = hit-call score of the fitted dose curve at least 0.9, where 1 is the maximum; inactive = score below 0.9); conditions: primary human endothelial cells (HUVEC); actives raise or lower the signal
Procedure, shortened: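 ELISA read-out of E-selectin on endothelial monolayers after 24 h chemical treatment. Human umbilical vein primary cells served as the system, with DMSO defining baseline activity for bidirectional fitting.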

[4] = read-out: Interleukin-1 alpha (IL1a), IL1A (gene 3552); assay: BSK_BE3C_IL1a: BioMAP Diversity Plus: BE3C Assay for Interleukin-1 alpha (IL1a) Biomarker Activity (AID 2283016; active = hit-call score of the fitted dose curve at least 0.9, where 1 is the maximum; inactive = score below 0.9); conditions: primary human bronchial epithelial cells; actives raise or lower the signal
Procedure, shortened: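 IL-1a measured by ELISA after 24 h treatment of human primary bronchial epithelial cells, with gain or loss of signal fitted versus DMSO. Parallel cultures stained with SRB gauge overt cytotoxicity.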

[5] = read-out: Monocyte Chemoattractant Protein-1 (MCP1), CCL2 (gene 6347); assay: BSK_3C_MCP1: BioMAP Diversity Plus: 3C Assay for Monocyte Chemoattractant Protein-1 (MCP1) Biomarker Activity (AID 2283017; active = hit-call score of the fitted dose curve at least 0.9, where 1 is the maximum; inactive = score below 0.9); conditions: primary human endothelial cells (HUVEC); actives raise or lower the signal
Procedure, shortened: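 ELISA read-out of MCP-1 from human umbilical vein endothelial cell cultures harvested 24 h post-dosing. Gain or loss of signal was fitted relative to DMSO.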

[6] = read-out: Monocyte Chemoattractant Protein-1 (MCP1), CCL2 (gene 6347); assay: BSK_4H_MCP1: BioMAP Diversity Plus: 4H Assay for Monocyte Chemoattractant Protein-1 (MCP1) Biomarker Activity (AID 2283018; active = hit-call score of the fitted dose curve at least 0.9, where 1 is the maximum; inactive = score below 0.9); conditions: primary human endothelial cells (HUVEC); actives raise or lower the signal
Procedure, shortened: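 ELISA of MCP-1 (CCL2) 24 h after chemical dosing of HUVEC in the BioMAP 4H system. Gain or loss versus DMSO fitted; parallel SRB staining (560 nm) tracked overt cytotoxicity.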

[7] = read-out: Human Leukocyte Antigen - DR isotype (HLADR), HLA-DRA (gene 3122); assay: BSK_3C_HLADR: BioMAP Diversity Plus: 3C Assay for Human Leukocyte Antigen - DR isotype (HLADR) Biomarker Activity (AID 2283019; active = hit-call score of the fitted dose curve at least 0.9, where 1 is the maximum; inactive = score below 0.9); conditions: primary human endothelial cells (HUVEC); actives raise or lower the signal
Procedure, shortened: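 ELISA readout of surface HLA-DR on human umbilical vein endothelium, taken 24 h after chemical treatment. Gain- and loss-of-signal were both fitted relative to DMSO.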

[8] = read-out: Interleukin-8 (IL8), CXCL8 (gene 3576); assay: BSK_3C_IL8: BioMAP Diversity Plus: 3C Assay for Interleukin-8 (IL8) Biomarker Activity (AID 2283020; active = hit-call score of the fitted dose curve at least 0.9, where 1 is the maximum; inactive = score below 0.9); conditions: primary human endothelial cells (HUVEC); actives raise or lower the signal
Procedure, shortened: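 IL-8 was measured by ELISA in HUVEC cultures 24 h after chemical dosing, with gain or loss of signal fitted relative to DMSO. Parallel SRB total-protein staining tracked overt cytotoxicity.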

[9] = target: human Retinoid X Receptor beta (RXRb), RXRB (gene 6257) (UniProt P28702); assay: ATG_RXRb_TRANS: Attagene TRANS-FACTORIAL HepG2 Assay for human Retinoid X Receptor beta (RXRb) (AID 2283013)
Procedure, shortened: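 Readout is reporter transcript induction after 24 h dosing. It is measured by RT-PCR of total RNA followed by fluorescent capillary electrophoresis. HepG2 liver cells carry transfected multiple reporter units driven by an exogenous RXRb-Gal4 fusion; activity is relative to DMSO.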

[10] = target: human Thyroid Receptor alpha (THRa1), THRA (gene 7067) (UniProt P10827); assay: ATG_THRa1_TRANS: Attagene TRANS-FACTORIAL HepG2 Assay for human Thyroid Receptor alpha (THRa1) (AID 2283014)
Procedure, shortened: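 Reporter transcript induction, read by capillary electrophoresis of 6-FAM-labelled RT-PCR products, reflects activity of a transfected THRa1-Gal4 fusion in HepG2 liver cells. Cells were dosed for 24 h; activity was fitted in the positive direction against DMSO.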

Measured: AC50

Sequence of human RAR-related Orphan Receptor gamma (RORg), RORC (gene 6097) (P51449 whole entry, looked up, the tested form may be a part): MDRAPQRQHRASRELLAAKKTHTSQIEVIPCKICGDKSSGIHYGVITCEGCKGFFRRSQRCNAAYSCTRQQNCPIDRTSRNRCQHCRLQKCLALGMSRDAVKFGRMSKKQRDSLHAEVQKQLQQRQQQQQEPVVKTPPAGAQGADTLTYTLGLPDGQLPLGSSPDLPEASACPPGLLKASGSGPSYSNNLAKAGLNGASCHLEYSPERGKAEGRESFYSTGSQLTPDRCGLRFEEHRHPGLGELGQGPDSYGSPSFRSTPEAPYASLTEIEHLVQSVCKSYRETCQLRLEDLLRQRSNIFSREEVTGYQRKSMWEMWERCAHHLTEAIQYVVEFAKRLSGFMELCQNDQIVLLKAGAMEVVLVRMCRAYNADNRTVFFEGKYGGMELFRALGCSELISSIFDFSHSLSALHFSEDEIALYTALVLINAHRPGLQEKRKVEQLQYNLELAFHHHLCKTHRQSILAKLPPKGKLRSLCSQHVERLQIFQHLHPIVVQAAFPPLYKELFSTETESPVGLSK
Sequence of Retinoic acid receptor RXR-alpha (Homo sapiens) (P19793 whole entry, looked up, the tested form may be a part): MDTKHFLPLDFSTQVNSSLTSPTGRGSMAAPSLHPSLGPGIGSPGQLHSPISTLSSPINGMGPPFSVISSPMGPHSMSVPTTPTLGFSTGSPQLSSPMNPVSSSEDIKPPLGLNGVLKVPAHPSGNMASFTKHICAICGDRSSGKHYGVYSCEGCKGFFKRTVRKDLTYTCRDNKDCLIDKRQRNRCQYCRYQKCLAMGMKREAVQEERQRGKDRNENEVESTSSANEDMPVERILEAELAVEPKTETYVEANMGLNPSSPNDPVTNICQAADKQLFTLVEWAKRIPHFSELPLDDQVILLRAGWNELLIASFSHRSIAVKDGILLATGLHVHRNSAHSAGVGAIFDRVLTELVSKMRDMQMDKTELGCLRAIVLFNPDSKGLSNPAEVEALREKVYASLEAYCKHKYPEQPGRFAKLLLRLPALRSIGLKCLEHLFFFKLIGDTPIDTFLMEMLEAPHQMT
Sequence of E-selectin (Homo sapiens) (P16581 whole entry, looked up): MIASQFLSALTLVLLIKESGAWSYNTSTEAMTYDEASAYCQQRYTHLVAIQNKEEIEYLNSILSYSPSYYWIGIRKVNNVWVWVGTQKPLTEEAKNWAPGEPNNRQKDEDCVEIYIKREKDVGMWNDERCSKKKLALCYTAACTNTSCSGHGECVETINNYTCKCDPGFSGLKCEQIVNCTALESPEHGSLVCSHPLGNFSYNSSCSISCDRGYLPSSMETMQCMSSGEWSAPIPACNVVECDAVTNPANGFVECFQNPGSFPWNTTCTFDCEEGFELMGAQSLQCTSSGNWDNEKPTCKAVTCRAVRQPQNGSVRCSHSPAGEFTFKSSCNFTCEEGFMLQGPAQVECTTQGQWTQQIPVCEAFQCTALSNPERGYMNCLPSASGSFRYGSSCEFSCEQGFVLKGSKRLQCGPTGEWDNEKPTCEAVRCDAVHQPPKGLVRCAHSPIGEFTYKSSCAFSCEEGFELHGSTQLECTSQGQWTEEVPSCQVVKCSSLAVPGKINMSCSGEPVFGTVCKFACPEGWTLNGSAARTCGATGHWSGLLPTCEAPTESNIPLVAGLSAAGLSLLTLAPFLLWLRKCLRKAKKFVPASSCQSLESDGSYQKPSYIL
Sequence of human Thyroid Receptor alpha (THRa1), THRA (gene 7067) (P10827 whole entry, looked up, the tested form may be a part): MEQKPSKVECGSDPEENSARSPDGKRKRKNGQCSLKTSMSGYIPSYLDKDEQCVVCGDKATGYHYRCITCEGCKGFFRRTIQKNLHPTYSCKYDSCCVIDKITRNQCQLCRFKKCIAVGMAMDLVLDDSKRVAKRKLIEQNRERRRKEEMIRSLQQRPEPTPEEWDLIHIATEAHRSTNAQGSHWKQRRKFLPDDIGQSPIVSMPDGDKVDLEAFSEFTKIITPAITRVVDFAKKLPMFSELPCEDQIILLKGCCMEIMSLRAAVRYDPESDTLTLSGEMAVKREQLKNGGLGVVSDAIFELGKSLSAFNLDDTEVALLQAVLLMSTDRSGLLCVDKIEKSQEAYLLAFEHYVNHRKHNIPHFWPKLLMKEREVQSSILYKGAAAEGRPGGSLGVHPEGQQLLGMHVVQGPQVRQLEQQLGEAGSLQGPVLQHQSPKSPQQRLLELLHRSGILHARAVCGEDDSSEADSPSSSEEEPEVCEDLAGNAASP
Sequence of human Retinoid X Receptor beta (RXRb), RXRB (gene 6257) (P28702 whole entry, looked up, the tested form may be a part): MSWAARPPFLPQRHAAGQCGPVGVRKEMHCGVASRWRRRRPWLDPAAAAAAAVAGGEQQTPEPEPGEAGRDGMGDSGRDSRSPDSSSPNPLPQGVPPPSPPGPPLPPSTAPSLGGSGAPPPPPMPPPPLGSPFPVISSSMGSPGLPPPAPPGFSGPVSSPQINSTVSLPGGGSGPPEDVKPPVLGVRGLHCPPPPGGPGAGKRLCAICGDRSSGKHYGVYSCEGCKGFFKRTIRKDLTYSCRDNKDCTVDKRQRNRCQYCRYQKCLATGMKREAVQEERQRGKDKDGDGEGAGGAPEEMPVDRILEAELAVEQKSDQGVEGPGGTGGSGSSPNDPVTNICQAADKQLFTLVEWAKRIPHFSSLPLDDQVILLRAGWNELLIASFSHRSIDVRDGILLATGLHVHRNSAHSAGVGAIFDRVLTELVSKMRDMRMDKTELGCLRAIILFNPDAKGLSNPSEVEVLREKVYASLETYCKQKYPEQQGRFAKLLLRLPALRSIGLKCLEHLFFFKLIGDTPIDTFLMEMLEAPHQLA

CCc1ccccc1N
inactive: [1]

ClCC(Cl)CCl
not listed: [9] | [10]
inactive: all other assays above

O=C1CCCN1
inactive: [1]

CCOP(=S)(OCC)SCSP(=S)(OCC)OCC
active: [9] 12.4 µM
inactive: all other assays above

N#CCCO
inactive: [1] | [2] | [10]

CC12CC1(C)C(=O)N(c1cc(Cl)cc(Cl)c1)C2=O (configuration not stated)
inactive: all assays above

O=C(O)C(F)(F)C(F)(F)C(F)(F)C(F)(F)C(F)(F)C(F)(F)F
inactive: [1] | [2] | [10] | [3] | [4] | [5] | [6] | [7] | [8]
active: [8] 13.9 µM

CCCCCCCCSC(=O)Oc1cc(Cl)nnc1-c1ccccc1
inactive: [1] | [2] | [9]

BrCCBr
not listed: [9]
inactive: all other assays above

CCc1ccccc1C
inactive: [1] | [2] | [9] | [10]

ClCCBr
inactive: [1] | [9]

O=C(O)C(Cl)(Cl)Cl
inactive: all assays above

CC(=O)C(Cl)C(=O)N(C)C (configuration not stated)
inactive: [1] | [2] | [9] | [10]
active: [3] 20 µM | [4] 20 µM | [5] 20 µM | [6] 20 µM | [8] 11.7 µM

O=C(c1ccccc1)C(Cl)Cl
inactive: [1] | [2] | [10]

O=C1C(Cl)=C(Cl)C(=O)c2ccccc21
inactive: [1] | [2] | [9]

COS(=O)(=O)c1ccc(C)cc1
inactive: [1] | [2] | [9] | [10]

OCc1ccco1
not listed: [9] | [10]
inactive: all other assays above

CCC(C)c1cccc(C(C)CC)c1O (configuration not stated)
active: [9] 26.3 µM
inactive: [1] | [2] | [10]

O=C(Cl)c1ccc(Cl)cc1
inactive: [1] | [2] | [10]

CC1CN1P(=O)(N1CC1C)N1CC1C (configuration not stated)
inactive: [1] | [2] | [10]

O=C(NCO)NCO
inactive: [1] | [2]

CCCCCCCCc1ccc(O)cc1
inactive: [1] | [2] | [10]
active: [9] 24.5 µM | [10] 43.7 µM | [3] 31.7 µM | [4] 32.6 µM | [5] 34.1 µM | [6] 20.1 µM | [7] 31.5 µM | [8] 34.6 µM

COc1ccc(C=O)cc1OC
inactive: [1] | [2] | [10]

N#CCc1ccc(Cl)cc1
inactive: [1] | [2] | [9] | [10]

Cc1ccccc1N
not listed: [9]
inactive: all other assays above

CC(C)(C)CC(C)(C)c1ccc(O)cc1
active: [3] 7.99 µM | [4] 19.5 µM | [5] 9.66 µM | [6] 6.54 µM | [7] 6.4 µM | [8] 10.1 µM
inactive: [1] | [2] | [10]

CCOP(OCC)OCC
inactive: [1]

O=c1[nH]c(=O)[nH]c(=O)[nH]1
inactive: all assays above

O=CC=O
inactive: [1] | [2] | [10]

CCCCC(CC)CO[N+](=O)[O-] (configuration not stated)
active: [3] 35.8 µM | [6] 20 µM | [7] 35.4 µM
not listed: [9] | [10]
inactive: all other assays above

CC(C)(c1ccc(OCC2CO2)cc1)c1ccc(OCC2CO2)cc1 (configuration not stated)
inactive: [1] | [2]

CCC1(c2ccc(N)cc2)CCC(=O)NC1=O (configuration not stated)
inactive: [1] | [2] | [10]

COc1ccc(C=O)cc1
inactive: [1]

O=P(O)(O)CN(CP(=O)(O)O)CP(=O)(O)O
inactive: [1] | [2] | [9] | [10]

CN(CCCC(=O)c1cccnc1)N=O
inactive: [1] | [2] | [9] | [10]
